Measurements published in publication PMC5540273 (PLoS ONE, 2017).

Experiments:
Details in all cases: concentration: 1 μM, replicates: in singlicate; n = 1
[1] = test system: JAK1(JH2domain-pseudokinase)
[2] = test system: JAK2(JH1domain-catalytic)
[3] = test system: JAK3(JH1domain-catalytic)
JNK1 = test system: T1, JNK1
T1 construct: gene MAPK8

JNK2 = test system: T2, JNK2
T2 construct: gene MAPK9

JNK3 = test system: T3, JNK3
T3 construct: gene MAPK10

KIT-autoinhibited = test system: KIT-autoinhibited
KIT = test system: KIT
LATS1 = test system: LATS1
LATS2 = test system: LATS2
LCK = test system: LCK
LIMK1 = test system: LIMK1
LIMK2 = test system: LIMK2
LKB1 = test system: T4, LKB1
T4 construct: gene STK11

LOK = test system: T5, LOK
T5 construct: gene STK10

LRRK2 = test system: LRRK2
LTK = test system: LTK
LYN = test system: LYN
LZK = test system: T6, LZK
T6 construct: gene MAP3K13

MAK = test system: MAK
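Further: KINOMEscan kinase panel screen.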

| SMILES | %Inh [1] [%] | %Inh [2] [%] | %Inh [3] [%] | %Inh (JNK1) [%] | %Inh (JNK2) [%] | %Inh (JNK3) [%] | %Inh (KIT-autoinhibited) [%] | %Inh (KIT) [%] | %Inh (LATS1) [%] | %Inh (LATS2) [%] | %Inh (LCK) [%] | %Inh (LIMK1) [%] | %Inh (LIMK2) [%] | %Inh (LKB1) [%] | %Inh (LOK) [%] | %Inh (LRRK2) [%] | %Inh (LTK) [%] | %Inh (LYN) [%] | %Inh (LZK) [%] | %Inh (MAK) [%] |
| --- | --- | --- | --- | --- | --- | --- | --- | --- | --- | --- | --- | --- | --- | --- | --- | --- | --- | --- | --- | --- |
| O=c1[nH]cc(-c2ccc(N3CCOCC3)cc2)c2sc(-c3cn[nH]c3)cc12 [GSK2276055] | 77 | 100 | 39 | 24 | 14 | 10 | 22 | 76 | 0 | 62 | 9 | 0 | 0 | 0 | 0 | 0 | 5 | 0 | 0 | 30 |
| Oc1cc(Nc2ccnc3cc(I)ccc23)ccc1F [GW552771] | 0 | 7 | 0 | 32 | 43 | 28 | 0 | 70 | 0 | 0 | 78 | 8 | 0 | 0 | 0 | 55 | 4 | 20 | 9 | 22 |
| Cl.NC(=O)c1cccc(Nc2nccc(Nc3ccc(Oc4c(Cl)cccc4Cl)c(Cl)c3)n2)c1 [GW659009] | 0 | 72 | 0 | 26 | 5 | 1 | 0 | 17 | 0 | 0 | 54 | 12 | 0 | 0 | 49 | 17 | 80 | 34 | 0 | 27 |
| O=C(Nc1cccc(-c2nn3ccccc3c2-c2ccnc(Nc3cccc(C(F)(F)F)c3)n2)c1)c1c(F)cccc1F [GSK292658] | 0 | 26 | 0 | 3 | 0 | 0 | 0 | 94.6 | 0 | 6 | 95.2 | 0 | 5 | 0 | 80 | 1 | 3 | 72 | 0 | 25 |
| O=C(NC1CCN(c2ccnc(Nc3ccc(F)cc3)n2)C1)c1cc2ccccc2s1 (stereo not drawn) [GSK1379716] | 0 | 0 | 0 | 24 | 29 | 13 | 0 | 21 | 7 | 0 | 32 | 0 | 0 | 19 | 0 | 0 | 10 | 0 | 23 | 38 |
| COc1cccc(NC(=O)NC2CCN(c3ccnc(Nc4cc(OC)c(OC)c(OC)c4)n3)C2)c1 (stereo not drawn) [GSK1379763] | 29 | 88 | 0 | 28 | 27 | 39 | 17 | 98.5 | 0 | 13 | 14 | 21 | 34 | 2 | 43 | 0 | 62 | 0 | 25 | 23 |
| FC(F)(F)c1ccc(/C=C/c2cncnc2Nc2ccc3[nH]c(Cc4ccccc4)nc3c2)cc1 [GW709199] | 2 | 65 | 0 | 0 | 0 | 0 | 0 | 0 | 19 | 0 | 9 | 0 | 0 | 0 | 13 | 0 | 0 | 1 | 0 | 18 |
| Cl.Cl.NCC(C(=O)Nc1cc(Br)c(-c2ccnc3[nH]ccc23)s1)c1ccccc1 (stereo not drawn) [GSK1269851] | 0 | 78 | 100 | 15 | 7 | 0 | 2 | 12 | 62 | 80 | 28 | 27 | 0 | 78 | 0 | 20 | 0 | 0 | 0 | 1 |
| COc1cccc(C2=C(Nc3ccc(Cl)c(C(=O)O)c3)C(=O)NC2=O)c1 [SB-390769] | 0 | 100 | 81 | 52 | 64 | 45 | 0 | 6 | 18 | 100 | 15 | 13 | 0 | 0 | 0 | 0 | 0 | 8 | 30 | 100 |
| C[C@@H](Oc1cc(-n2cnc3cc(-c4ccnc(NCCS(C)(=O)=O)c4)ccc32)sc1C(N)=O)c1ccccc1Cl [GSK907232] | 0 | 50 | 66 | 0 | 10 | 1 | 0 | 80 | 0 | 0 | 67 | 0 | 4 | 0 | 99.1 | 44 | 0 | 0 | 0 | 0 |
| COc1ccc(CNC(=O)NC2CCN(c3ccnc(Nc4ccc(F)cc4)n3)CC2)cc1 [GSK1379788] | 0 | 9 | 0 | 11 | 5 | 0 | 0 | 19 | 7 | 8 | 8 | 0 | 0 | 4 | 0 | 0 | 1 | 0 | 25 | 24 |
| CC(C)(C)c1ccc2nccc(Nc3cccc(O)c3)c2c1 [GW856795] | 0 | 36 | 35 | 32 | 23 | 15 | 9 | 26 | 10 | 0 | 85 | 0 | 1 | 29 | 0 | 36 | 18 | 22 | 0 | 40 |
| Cn1cc(-c2[nH]c3cc(NC(=O)[C@H](N)C4CCCCC4)cc4c3c2C=NNC4=O)cn1 | 100 | 98.7 | 99.5 | 0 | 0 | 0 | 28 | 99.9 | 90.4 | 100 | 90.7 | 90.6 | 96.6 | 94.3 | 17 | 56 | 0 | 76 | 0 | 0 |
| Cl.Cl.NCC(NCc1ccc(-c2ccnc3[nH]ccc23)s1)c1ccccc1 (stereo not drawn) [GSK1321565] | 0 | 96.9 | 100 | 24 | 14 | 4 | 0 | 25 | 62 | 95 | 16 | 0 | 20 | 82 | 29 | 10 | 31 | 0 | 40 | 0 |
| Cl.c1ccc(-c2ccc3c(Nc4ccc5[nH]ccc5c4)ccnc3c2)nc1 [GW440138] | 0 | 24 | 0 | 0 | 7 | 2 | 1 | 100 | 0 | 17 | 70 | 0 | 0 | 0 | 51 | 0 | 18 | 47 | 39 | 1 |
| Cn1cc(-c2ccc3c(c2)CCN3C(=O)Cc2cccc(Cl)c2)c2c(N)ncnc21 [GSK2606590] | 0 | 16 | 0 | 15 | 42 | 6 | 26 | 100 | 0 | 0 | 44 | 3 | 52 | 0 | 98.1 | 29 | 47 | 15 | 0 | 6 |
| COC(=O)Nc1nc2cc(Oc3ccc(NC(=O)Nc4cc(C(F)(F)F)ccc4F)cn3)ccc2[nH]1.Cl.Cl [GW681170] | 0 | 30 | 0 | 0 | 62 | 0 | 1 | 100 | 0 | 8 | 92.9 | 0 | 0 | 11 | 99.8 | 22 | 47 | 36 | 21 | 0 |
| COC(=O)Nc1nc2ccc(Oc3ccc(NC(=O)Nc4cc(C(F)(F)F)ccc4F)cc3)cc2n1C.Cl [GW692089] | 0 | 22 | 0 | 2 | 37 | 0 | 5 | 100 | 0 | 0 | 65 | 0 | 0 | 53 | 99.2 | 1 | 33 | 28 | 49 | 0 |
